# Assays:
# Assay in all cases: PBM binding z-score (relative to random genomic background probes); higher = stronger binding; sequences stand for … in GC…GCGATTGACAGCGTAGAATGAAGG
# [1] = test system: FXR:RXRa (NR concentration 270 nM, RXRa partner concentration 90 nM)
# Outline: (§1)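 Binding buffer was PBS pH 7.4 with 2% milk, 0.02% Triton X-100, 1 mM DTT, 0.2 mg/mL BSA and 0.4 mg/ml salmon testes DNA. In it, ligand-free nuclear receptor dimers were incubated 1 h on custom Agilent 4×180K protein-binding microarrays carrying double-stranded probes. Antibodies against each partner (one per run) detected binding, and z-scores were calculated against random background probes after regression normalization of scanned fluorescence.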
# [2] = test system: LXRa:RXRa (NR concentration 270 nM, RXRa partner concentration 90 nM)
# Outline: as §1
# [3] = test system: LXRa homodimer (NR concentration 270 nM)
# Outline: as §1
# [4] = test system: LXRb:RXRa (NR concentration 270 nM, RXRa partner concentration 90 nM)
# Outline: as §1
# [5] = test system: LXRb homodimer (NR concentration 270 nM)
# Outline: as §1
# [6] = test system: PPARa:RXRa (NR concentration 270 nM, RXRa partner concentration 90 nM)
# Outline: as §1
# [7] = test system: PPARg:RXRa (NR concentration 180 nM, RXRa partner concentration 90 nM)
# Outline: as §1
# [8] = test system: PPARg:RXRa 270nM:90nM, anti-RXR (NR concentration 270 nM, RXRa partner concentration 90 nM)
# Outline: as §1
# [9] = test system: PPARg:RXRa 30nM:10nM, anti-RXR (NR concentration 30 nM, RXRa partner concentration 10 nM)
# Outline: as §1
# [10] = test system: PPARg:RXRa 90nM:30nM, anti-RXR (NR concentration 90 nM, RXRa partner concentration 30 nM)
# Outline: as §1
Sequence,PBM binding z-score [1],PBM binding z-score [2],PBM binding z-score [3],PBM binding z-score [4],PBM binding z-score [5],PBM binding z-score [6],PBM binding z-score [7],PBM binding z-score [8],PBM binding z-score [9],PBM binding z-score [10]
CGTCCAAGGTCAAATGTCAGTGAAGAGATGACGG,7.54,5.76,1.47,4.6,2.22,6.09,6.34,6.37,3.35,5.7
ACTAGCAGGCCAAGTTTGGGTCTCTCAAACAAAG,-0.742,-0.825,-0.773,-0.616,-0.908,-0.417,-0.897,-0.524,-1.1,-0.853
GCTAGCAGGCCATTTGGGTCACACAATGACGGGC,0.201,0.0992,-0.68,0.327,-0.778,1.89,1.2,1.09,-0.147,0.392
AGAATGAGGTTAAGATCTGGGAAACAGAATACAT,1.95,1.82,-0.135,1.51,-0.0689,3.64,2.13,2.39,0.969,1.84
GCGACTGGCGCATCAGCAGGTTACCATAACTTAA,-0.425,-0.781,-0.313,-0.631,-1.19,-0.493,-0.0523,-0.785,-0.798,-0.75
CTCGAAAGGTCGGTTGAGATGAGTATACGGATAA,1.6,1.27,0.0638,1.32,-0.0369,2.34,0.617,0.887,0.602,0.615
CTCGAAAGGTCGGTTGAGGTGAGTTTACGGATAA,2.83,1.88,0.32,1.63,-0.184,2.69,-9.87e-05,1.12,0.0415,0.508
CCTACTGGGCCAGCAGGTCATTGATATCAACGTT,0.852,0.958,0.496,1.21,-0.78,2.51,2.26,2.84,1.09,2.63
CCGACTGGGGCACGGTTACCATAACGCACAGCCA,-0.15,-0.079,-0.346,-0.211,-0.878,0.346,1.8,0.982,-0.228,0.391
CCTAGTTGGTCAAGGTCACAGACGCTATAGGTAC,4.56,3.92,1.56,3.6,0.603,4.38,3.54,3.88,1.54,2.79
CTTGAAAGGTCGGTTGAGGTGAGTATACGGATAA,3.64,2.28,-0.0492,2.52,-0.354,3.43,0.512,1.27,0.216,0.942
CAAACTAGGTCTCCGGAAGGTCAAAGTCCGCATG,2.65,3.15,2.79,3.25,0.445,3.75,2.85,3.29,0.811,2.34
TTACCAAGCTGAGCTGAGGTCGTTGATCCAACTC,0.0307,-0.149,-0.687,-0.148,-1.09,0.413,-0.752,-0.18,-0.479,-0.597
CGTCCAAGGTCAATGCTAGGTCAGGGAAAGCATT,6.82,5.42,2.86,4.1,0.919,5.17,4.49,4.52,1.47,3.37
CGACCTAGGTCATTGACAGGACAGTGAATAGTAA,5.8,4.01,0.717,2.75,0.226,4.18,3.67,3.24,0.782,2.01
GTACCAAGGTGAGTAGGTCGTTGATGAGTAGGCG,0.04,0.0147,-0.31,-0.286,-0.924,1.17,0.822,0.888,-0.11,0.35
CTCGAAAGGTCGTGCTCAGCTGAGTATACCAAAC,4.95,3.96,-0.247,3.26,0.329,4.67,2.52,3.89,0.929,2.38
GGAACGACGGCAAAGTTGATAGCATCTGTCGACG,-0.522,-0.556,-0.557,-0.755,-0.926,0.00733,1.01,1.58,0.147,1.28
AGTCAAAGTTCACTAGGTAACGTTAGATTCAGCT,5.17,5.24,3.17,2.95,1.04,4.7,7.15,6.57,3.45,6.1
TGCATGAGGTTAAAGATCAGGGAACGTGGCGTCG,3.2,2.84,0.267,1.84,0.579,3.89,4.03,4.6,2.43,4.38
ATCGAACGGTCGAAGGTGAGTATACCCACCCGAA,-0.145,-0.0927,-0.458,-0.384,-0.206,0.517,1.03,1.22,0.0354,0.698
CAACCTAGGTCAGGGCCAGTATAGGAGGAACGTT,2.3,1.36,-0.178,0.897,-0.856,2.5,1.79,1.74,0.0391,0.938
TCATATAGATAAAGGTGAAAGTCGAACGATATGA,0.837,1.1,0.162,1.26,0.134,2.57,2.33,3.51,4.36,4.09
CTTACAGGGTCAGCTAGGCCAGAGTAGGGACGGC,4.5,2.83,-0.519,2.04,-0.147,4.25,2.76,3.24,0.782,2.02

Sequence,PBM binding z-score [1],PBM binding z-score [2],PBM binding z-score [3],PBM binding z-score [4],PBM binding z-score [5],PBM binding z-score [6],PBM binding z-score [7],PBM binding z-score [8],PBM binding z-score [9],PBM binding z-score [10]
TAGCCTAGGTCATTGGGCCAGTGTAGTACGCATC,4.3,3.42,0.864,2.46,0.102,3.86,3.6,3.76,0.587,2.41
TCATATAGGTAAAGGGGAAAGTCGAACGATATGA,0.639,0.796,-0.0838,0.901,0.0683,2.18,2.99,4.18,4.55,4.52
ACTGTTAGTTGAGACGAGGGCAACCGATAGGTTG,0.919,0.0939,-0.0594,0.0493,0.747,0.275,0.412,-0.13,-0.0644,0.0713
CCAGACAGATGAAAGGTAACTCAGTCTGGTACGC,-0.273,0.0444,-0.381,0.156,-0.167,0.579,0.879,1.21,0.636,0.829
TCTCGGGGGACACGAAGGTCAGAGCTTTCCAGAG,2.9,2.88,0.575,4.36,6.23,3.77,1.86,3.73,3.31,3.45
ATATGTAGGTTAGCTGGGGTCAGTCAGACTAGGC,2.47,4.36,0.893,3.37,0.881,4.38,5.08,4.38,1.86,3.72
TGAATGTGGTTAAAGATCAGGGAACGTGGCGTCG,-0.133,-0.264,0.0303,-0.186,0.696,0.692,1.33,2.69,1.45,2.47
TCTGCTAAGTCAACGATGGTCAGCTAATCTGCTA,-0.531,-0.432,-0.993,-0.553,-0.721,-0.269,-0.51,0.278,1.33,0.924
CGTCCAAGGTCGAGGTCAGTGAAAGAGACTCGAA,4.56,3.15,0.186,2.74,-0.695,4.31,2.53,3.25,0.231,1.81
ATCTCTAGGAAAAGTTCAGTGAAAGATCGATAGA,0.71,1.22,0.761,0.737,0.622,0.611,0.521,1.56,0.619,1.36
TAGCCTAGGTCATTGGGCCAGTAAAGTACGCATC,4.37,3.38,0.448,2.29,0.0341,4,3.28,3.76,1.14,2.4
TCTCGGAGGATACGAAAGGTCAGAGCTCGACATC,2.69,4.17,2.95,3.22,-0.148,3.68,1.75,3.37,2.63,3.04
CCTACTGGACCACGAAAGGTCATTGATTCAGTGA,3.93,5,5.74,4.47,1.54,4.5,2.84,3.67,1.47,2.9
ATCTCCAGGTAACAAGTTCAGTGAAAGAGAGGAC,1.08,1.37,0.906,0.805,1.22,0.983,0.944,1.21,0.66,0.891
CCTGCTAGGTAAATGGTCAGCTAAAGCAGCTCGC,-0.299,-0.376,-0.748,-0.628,-0.539,-0.0599,0.476,1.64,0.189,1.31
ACAGACAGGTGATGAAGGTAAGTCAGGCTATCAT,-0.11,-0.19,-0.349,-0.143,-0.155,0.0808,0.554,-0.245,-0.266,-0.536
CCTACTGGGCCACGAAAGGTCATTGTTTCAGTGA,3.44,5.19,5.22,4.29,0.43,4.61,4.26,4.79,1.73,4.24
GCTAGCAGGCTATTTGGGTCACTCAATGACGGGC,0.127,0.137,-0.259,0.255,-0.646,2.16,1.11,1.36,-0.338,0.706
GTACCAAGTTGAATAGGTCGTTGATGAGTAGGCG,0.0295,0.289,-0.317,0.163,-0.262,0.893,0.208,0.125,-0.197,-0.278
TCTCGGAGGACAAGAAGGTCAGAGCTTTCCAGAG,1.04,1.14,0.138,0.982,-0.842,1.9,0.179,1.35,2.52,1.71
CGACCAAGGTCAAGGTCAGTGAAAGAGACTCGAA,7.76,5.28,0.72,4.53,0.222,6.07,6.71,6.54,2.6,5.32
TCAGACAGGTGAAGGTAAATCAGGTACGCAGTCG,1.69,1.37,0.109,1.11,0.081,1.6,0.829,2.39,4.45,3.31
ACTATTAGTTGAGACCAGGGCAACCGATAGGTTG,0.433,-0.242,-0.0882,-0.177,0.0937,0.067,0.508,0.263,0.00186,-0.189
ATCTCTGGGTAACCAAGTTCAGTGAATGCCGAAC,0.227,0.778,0.498,0.621,0.534,1.09,0.329,0.858,-0.0191,0.333

# Reference: the supplement of paper PMC6555819
